# Hits are enriched below; roughly 7.5% of the tested compounds scored in any of these assays.
# FLuc counter = firefly luciferase modulation, counter-screen for miR-21 project; actives 6.9% (n = 360,000); AID 588342; purified FLuc, Km substrates, luminescence inhibition; Potency, µM (highest dose often 57.5 µM), for the others: at the top dose activity change, negative = inhibition, actives largely listed as inhibitors;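 also: plate controls were vehicle for no effect and reference inhibitor for full effect; nearly all actives have a fitted effect of over 55% in size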
# Target sequence (P08659 whole entry, looked up): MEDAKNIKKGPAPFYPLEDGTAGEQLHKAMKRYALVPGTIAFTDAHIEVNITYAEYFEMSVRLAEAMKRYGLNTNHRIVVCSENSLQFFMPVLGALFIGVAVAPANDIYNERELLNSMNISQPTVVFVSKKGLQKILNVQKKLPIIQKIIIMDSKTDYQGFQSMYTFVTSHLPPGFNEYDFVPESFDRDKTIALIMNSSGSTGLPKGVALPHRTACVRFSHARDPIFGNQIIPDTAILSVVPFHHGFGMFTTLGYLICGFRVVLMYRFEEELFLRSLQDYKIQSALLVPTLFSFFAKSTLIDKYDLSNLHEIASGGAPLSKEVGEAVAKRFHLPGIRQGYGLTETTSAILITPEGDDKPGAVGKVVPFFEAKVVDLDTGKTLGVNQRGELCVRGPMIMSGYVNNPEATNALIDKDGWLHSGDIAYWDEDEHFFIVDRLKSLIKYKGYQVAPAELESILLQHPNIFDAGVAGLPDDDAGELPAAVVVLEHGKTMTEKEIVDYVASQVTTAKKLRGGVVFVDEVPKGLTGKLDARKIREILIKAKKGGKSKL
#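 Biochemical qHTS of compounds, final roughly 60 µM downward over six points, against 10 nM purified firefly luciferase using Km concentrations of substrates (10 uM D-luciferin, 10 uM ATP) in Tris acetate pH 7.5 buffer; luminescence output.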
# ELG1 genotox = induces genotoxicity in HEK293T cells with luciferase-tagged ELG1; HEK293T ELG1-luciferase reporter, luminescence, 16 h; Potency, µM (titrated, usually from 46 µM), without a hit: at the highest dose activity change, positive = activation, usual class: activators; actives 1.3% (n = 330,000); also: % of control where 0% means no effect; nearly all actives have a fitted effect of over 60% in size
#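 Cells (2,000/well) expressing the ELG1-luciferase fusion are dosed by pin tool and kept 16 hr at 37 °C, 5% CO2. Signal comes from ONE-Glo luciferase reagent after 30 min at room temperature.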
# NPC1 promoter act = activators of NPC1 promoter | Huh7 NPC1 promoter luciferase reporter, 24 h | Potency, µM (highest dose often 9.22 µM), for inactives: at the highest dose activation, hits mostly activators | actives 2.4% (n = 320,000) | AID 485313; also: % of control where 0% means no effect; nearly all actives have a fitted effect of over 60% in size
#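 In 1536-well qHTS, Huh7 cells harboring an NPC1 promoter–luciferase construct received compound for 24 h; activation was quantified by luminescence following luciferase reagent addition.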
# Rab9 promoter act = activates the Rab9 promoter | Potency, µM (doses to about 9.22 µM), without a hit: at the highest dose activation, negative = inhibition, actives largely listed as activators | actives 2.8% (n = 320,000) | AID 485297 | Huh7 Rab9 promoter-luciferase reporter, luminescence, 24 h; also: % of control where 0% means no effect; nearly all actives have a fitted effect of over 60% in size
#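 Huh7 cells stably carrying a Rab9 promoter-luciferase reporter, 1500 cells per well in OP-MEM I with 10% FBS, treated with compound 24 hours at 37C. Luciferase activity read by luminescence after 10 minutes with Amplite reagent.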
# SMN2 splice enh = enhancers of SMN2 splice variant expression | actives 2.8% (n = 210,000) | HEK293 SMN2-luciferase splicing reporter, luminescence, 30-36 h | Potency, µM (titrated, usually from 46.1 µM), without a hit: at the top dose activity change, positive = activation, most hits filed as activators; also: % of control where 0% means no effect; nearly all actives have a fitted effect of over 55% in size
#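 qHTS luciferase splicing reporter: luminescence rises when SMN2 exon 7 is included in transfected HEK293 cells. Compound exposure lasted 30-36 h at 37C, with 4.5 mM final sodium butyrate as control, followed by a ONE-Glo read.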
# * marks the source's active call; other numbers are inactive results; ? = inconclusive; . = no result given; [ ] = dose if it differs, or a comment. Calls follow the shape of the dose curve; as a rule, active = well fitted curve in the direction sought with a large enough effect; inconclusive = small, poorly fitted or top-dose-only effect, or another doubt; inactive = no such curve, though single readings can be large; an effect the other way counts as inactive or inconclusive. Potency is read from the fitted curve at half-maximal effect.
SMILES,FLuc counter,ELG1 genotox,NPC1 promoter act,Rab9 promoter act,SMN2 splice enh
COc1ccc(C(=O)Nc2nnc(SCC(=O)NCc3ccco3)s2)cc1OC,-3%,2%,?,18%,.
Cc1oc(-c2ccc3c(c2)OCCO3)cc1C(=O)NC(Cc1ccccc1)C(=O)O (stereo not drawn),15µM*,6%,-1%,10%,.
O=C(N/N=C/c1ccc(Cl)cc1Cl)c1n[nH]c2c1CCCC2,?,?,0%,14%,14µM*
Cc1c(C(=O)NCc2ccccn2)oc2ccc(Br)cc12,?,15%,?,?,.
C/C(=N\Nc1nc(C)cc(C)n1)c1ccc(N2CCOCC2)cc1,-14%,-7%,-10%,-13%,-11%
CCOc1ccc(-n2nc3cc(C)c(NC(=O)c4cc(OCC)c(OCC)c(OCC)c4)cc3n2)cc1,0%,.,.,.,0%
NCc1nnn(Cc2ccccc2)c1N,.,.,.,.,-6%[9.22 µM]
NS(=O)(=O)c1ccc(N/N=C/c2cn(-c3ccccc3)nc2-c2cccs2)cc1,11µM*,-1%,4%,11%,.
O=C(CN1C(=O)NC2(CCOc3ccccc32)C1=O)c1ccc[nH]1 (stereo not drawn),1%,6%,0%,-4%,.
CC(=O)N=C1SC2CS(=O)(=O)CC2N1c1ccc(-c2nc3ccc(C)cc3s2)cc1 (stereo not drawn),9.5µM*,?,2.8µM*,0.89µM*,18µM*
COc1ccc(OCc2nnc(SCC(=O)N3C(C)CCCC3C)o2)cc1 (stereo not drawn),-2%,-10%,0%,5%,.
O=C(CCN1C(=O)/C(=C/C=C/c2ccccc2)SC1=S)Nc1cccnc1,1.1µM*,?,25%,?,?
O=C(OCC(=O)N1CCN(c2ccccc2)CC1)c1ccccc1[N+](=O)[O-],6.7µM*,5.2µM*,3.5µM*,3.2µM*,.
O=C(NC(Cc1ccccc1)c1nc2ccccc2[nH]1)c1ccc(Cl)c([N+](=O)[O-])c1 (stereo not drawn),-8%,-2%,-1%,9%,.
Cc1ccc(-n2c(C)cc(C(=O)CN3CCCCC3)c2C)cc1,?,12%,-3%,0%,-32%
Cc1nn(-c2ccccc2)c(C)c1/C=N/NC(=O)c1cc(-c2cccc3ccccc23)n[nH]1,11µM*,-8%,-2%,-1%,4%
Cn1c2ccc(F)cc2c2nnc(SCC(=O)Nc3cccc(O)c3)nc21,9.5µM*,12%,4%,1%,.
COc1cccc(/C=C/C(=O)c2ccc(NS(=O)(=O)c3ccc(C)cc3)cc2)c1,13µM*,0%,-5%,-13%,-48%
COc1ccc(OC)c(S(=O)(=O)Nc2ccc(-c3ccc4nncn4n3)cc2)c1,-1%,-6%,-14%,-8%,.
CCC(C)c1ccc2oc(-c3ccc(NC(=O)Cn4cnc5c(=O)n(C)c(=O)n(C)c54)cc3)nc2c1 (stereo not drawn),12µM*,7%,23%,?,-48%
CCc1ccc2[nH]c(C(=O)Nc3ccc(Br)c(C)n3)cc2c1,?,?,2.2µM*,1.4µM*,.
CC(C(=O)Nc1ccccc1)N(c1cccc(Cl)c1)S(C)(=O)=O (stereo not drawn),-1%,-5%,-1%,-10%,4%
CC(=O)/C=C1/SC(CC(=O)O)C(=O)N1c1ccccc1 (stereo not drawn),-2%,1%,-2%,-1%,-9%
CCN(CC)CCN(Cc1cc2cc(C)c(C)cc2[nH]c1=O)C(=S)NCc1ccco1,24µM*,0%,0%,-4%,.
Cc1cc2nc(-c3cccc(NC(=O)c4ccc(Br)o4)c3C)oc2cc1C,4.3µM*,-3%,26%,21%,-17%
CCc1ccc2oc(C(=O)Nc3nonc3CC)c(C)c2c1,?,?,?,3.5µM*,11%
Cn1c(-c2ccc(Cl)cc2)cnc1N,0%,-2%,9%,7%,-4%
Brc1ccccc1OCCOc1cccc2cccnc12,12µM*,11%,-3%,-3%,?
CC(C(=O)Nc1ccc2c(c1)OCO2)N1CCC(N2CCCCC2)CC1 (stereo not drawn),0%,0%,-2%,-1%,.

# Compound activity deposited in PubChem by National Center for Advancing Translational Sciences (NCATS).
